# Results published in the supplement of paper PMC4466140.
# How the values were obtained:
# Assay in all cases: SPOT peptide array binding signal intensity (averaged, normalized) (arbitrary units (background-subtracted, floor 0; scale differs between SH3 domains)); higher = stronger binding of the SH3 domain to the peptide
# CaNbp2 = target: CaNbp2
# Outline: (§1)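 Peptides were synthetic 15-mers on cellulose membranes, with every cysteine replaced by serine. They were incubated overnight at 4°C with GST-SH3 domains from four yeast species at 10 μg/ml in TBS-based blocking buffer. Binding signal, the replicate-averaged normalized and background-subtracted spot intensity, is in arbitrary units that differ between domains.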
# CaRvs167 = target: CaRvs167
# Outline: as §1
# CaRvs167-3 = target: CaRvs167-3
# Outline: as §1
# CaSho1 = target: CaSho1
# Outline: as §1
# CaSla1-D1-D2 = target: CaSla1-D1-D2
# Outline: as §1
# CaSla1-D3 = target: CaSla1-D3
# Outline: as §1
# ScAbp1 = target: ScAbp1
# Outline: as §1
# ScBbc1 = target: ScBbc1
# Outline: as §1
# ScBem1-D1 = target: ScBem1-D1
# Outline: as §1
# ScBzz1-D1 = target: ScBzz1-D1
# Outline: as §1
# ScBzz1-D2 = target: ScBzz1-D2
# Outline: as §1
# ScCyk3 = target: ScCyk3
# Outline: as §1
# ScFus1 = target: ScFus1
# Outline: as §1
# ScHof1 = target: ScHof1
# Outline: as §1
# ScHse1 = target: ScHse1
# Outline: as §1
# ScLsb1 = target: ScLsb1
# Outline: as §1
# ScLsb2 = target: ScLsb2
# Outline: as §1
# ScLsb3 = target: ScLsb3
# Outline: as §1
# ScLsb4 = target: ScLsb4
# Outline: as §1
# ScMyo3 = target: ScMyo3
# Outline: as §1
# ScMyo5 = target: ScMyo5
# Outline: as §1
# ScNbp2 = target: ScNbp2
# Outline: as §1
# ScPex13 = target: ScPex13
# Outline: as §1
# ScRvs167 = target: ScRvs167
# Outline: as §1
# ScSho1 = target: ScSho1
# Outline: as §1
# ScSla1-D1-D2 = target: ScSla1-D1-D2
# Outline: as §1
# ScSla1-D3 = target: ScSla1-D3
# Outline: as §1
# SpAbp1-D1 = target: SpAbp1-D1
# Outline: as §1
# SpBbc1 = target: SpBbc1
# Outline: as §1
# SpBzz1-D1 = target: SpBzz1-D1
# Outline: as §1
# SpBzz1-D2 = target: SpBzz1-D2
# Outline: as §1
# SpCyk3 = target: SpCyk3
# Outline: as §1
# SpHof1 = target: SpHof1
# Outline: as §1
# SpHof1-2 = target: SpHof1-2
# Outline: as §1
# SpHof1-3 = target: SpHof1-3
# Outline: as §1
# SpHse1 = target: SpHse1
# Outline: as §1
# SpLsb1 = target: SpLsb1
# Outline: as §1
# SpLsb4 = target: SpLsb4
# Outline: as §1
# SpMyo1 = target: SpMyo1
# Outline: as §1
# SpNbp2 = target: SpNbp2
# Outline: as §1
# SpPex13 = target: SpPex13
# Outline: as §1
# SpRvs167 = target: SpRvs167
# Outline: as §1
# SpSla1-D1-D2 = target: SpSla1-D1-D2
# Outline: as §1
# SpSla1-D3 = target: SpSla1-D3
# Outline: as §1
# AgAbp1 = target: AgAbp1
# Outline: as §1
# AgBbc1 = target: AgBbc1
# Outline: as §1
# AgBem1-D1 = target: AgBem1-D1
# Outline: as §1
# AgBzz1-D1 = target: AgBzz1-D1
# Outline: as §1
# AgBzz1-D2 = target: AgBzz1-D2
# Outline: as §1
# AgCyk3 = target: AgCyk3
# Outline: as §1
# AgFus1 = target: AgFus1
# Outline: as §1
# AgHof1 = target: AgHof1
# Outline: as §1
# AgHse1 = target: AgHse1
# Outline: as §1
# AgLsb1 = target: AgLsb1
# Outline: as §1
# AgLsb4 = target: AgLsb4
# Outline: as §1
# AgMyo5 = target: AgMyo5
# Outline: as §1
# AgNbp2 = target: AgNbp2
# Outline: as §1
# AgRvs167 = target: AgRvs167
# Outline: as §1
# AgSho1 = target: AgSho1
# Outline: as §1
# AgSla1-D1-D2 = target: AgSla1-D1-D2
# Outline: as §1
# AgSla1-D3 = target: AgSla1-D3
# Outline: as §1
# CaAbp1-D1 = target: CaAbp1-D1
# Outline: as §1
# CaAbp1-D2 = target: CaAbp1-D2
# Outline: as §1
# CaBbc1 = target: CaBbc1
# Outline: as §1
# CaBem1-D1 = target: CaBem1-D1
# Outline: as §1
# CaBzz1-D1 = target: CaBzz1-D1
# Outline: as §1
# CaBzz1-D2 = target: CaBzz1-D2
# Outline: as §1
# CaCyk3 = target: CaCyk3
# Outline: as §1
# CaFus1 = target: CaFus1
# Outline: as §1
# CaHof1 = target: CaHof1
# Outline: as §1
# CaHse1 = target: CaHse1
# Outline: as §1
# CaLsb1 = target: CaLsb1
# Outline: as §1
# CaLsb4 = target: CaLsb4
# Outline: as §1
# CaMyo5 = target: CaMyo5
# Outline: as §1
binder,measurement,setting,value
LYEAMPPTLPHRDWK,SPOT peptide array binding signal intensity,CaNbp2,141
same,SPOT peptide array binding signal intensity,CaRvs167,195
same,SPOT peptide array binding signal intensity,CaRvs167-3,6
same,SPOT peptide array binding signal intensity,CaSho1,130
same,SPOT peptide array binding signal intensity,CaSla1-D1-D2,25.5
same,SPOT peptide array binding signal intensity,CaSla1-D3,60.5
same,SPOT peptide array binding signal intensity,ScAbp1,≤ 0
same,SPOT peptide array binding signal intensity,ScBbc1,≤ 0
same,SPOT peptide array binding signal intensity,ScBem1-D1,≤ 0
same,SPOT peptide array binding signal intensity,ScBzz1-D1,≤ 0
same,SPOT peptide array binding signal intensity,ScBzz1-D2,21
same,SPOT peptide array binding signal intensity,ScCyk3,3
same,SPOT peptide array binding signal intensity,ScFus1,95.5
same,SPOT peptide array binding signal intensity,ScHof1,4.5
same,SPOT peptide array binding signal intensity,ScHse1,15
same,SPOT peptide array binding signal intensity,ScLsb1,13
same,SPOT peptide array binding signal intensity,ScLsb2,2
same,SPOT peptide array binding signal intensity,ScLsb3,736
same,SPOT peptide array binding signal intensity,ScLsb4,636
same,SPOT peptide array binding signal intensity,ScMyo3,19.5
same,SPOT peptide array binding signal intensity,ScMyo5,0.5
same,SPOT peptide array binding signal intensity,ScNbp2,252
same,SPOT peptide array binding signal intensity,ScPex13,807
same,SPOT peptide array binding signal intensity,ScRvs167,374
same,SPOT peptide array binding signal intensity,ScSho1,257
same,SPOT peptide array binding signal intensity,ScSla1-D1-D2,46
same,SPOT peptide array binding signal intensity,ScSla1-D3,85.5
same,SPOT peptide array binding signal intensity,SpAbp1-D1,≤ 0
same,SPOT peptide array binding signal intensity,SpBbc1,2
same,SPOT peptide array binding signal intensity,SpBzz1-D1,67
same,SPOT peptide array binding signal intensity,SpBzz1-D2,0.5
same,SPOT peptide array binding signal intensity,SpCyk3,3
same,SPOT peptide array binding signal intensity,SpHof1,2
same,SPOT peptide array binding signal intensity,SpHof1-2,2
same,SPOT peptide array binding signal intensity,SpHof1-3,0.5
same,SPOT peptide array binding signal intensity,SpHse1,78.5
same,SPOT peptide array binding signal intensity,SpLsb1,2.25
same,SPOT peptide array binding signal intensity,SpLsb4,1290
same,SPOT peptide array binding signal intensity,SpMyo1,32.5
same,SPOT peptide array binding signal intensity,SpNbp2,22.5
same,SPOT peptide array binding signal intensity,SpPex13,38.5
same,SPOT peptide array binding signal intensity,SpRvs167,282
same,SPOT peptide array binding signal intensity,SpSla1-D1-D2,1
same,SPOT peptide array binding signal intensity,SpSla1-D3,21
NFKRLLPRDPSEKSS,SPOT peptide array binding signal intensity,AgAbp1,1
same,SPOT peptide array binding signal intensity,AgBbc1,0.75
same,SPOT peptide array binding signal intensity,AgBem1-D1,105
same,SPOT peptide array binding signal intensity,AgBzz1-D1,6
same,SPOT peptide array binding signal intensity,AgBzz1-D2,35
same,SPOT peptide array binding signal intensity,AgCyk3,0.5
same,SPOT peptide array binding signal intensity,AgFus1,311
same,SPOT peptide array binding signal intensity,AgHof1,32
same,SPOT peptide array binding signal intensity,AgHse1,2610
same,SPOT peptide array binding signal intensity,AgLsb1,2.5
same,SPOT peptide array binding signal intensity,AgLsb4,50
same,SPOT peptide array binding signal intensity,AgMyo5,1
same,SPOT peptide array binding signal intensity,AgNbp2,≤ 0
same,SPOT peptide array binding signal intensity,AgRvs167,2
same,SPOT peptide array binding signal intensity,AgSho1,99.5
same,SPOT peptide array binding signal intensity,AgSla1-D1-D2,15.5
same,SPOT peptide array binding signal intensity,AgSla1-D3,5.5
same,SPOT peptide array binding signal intensity,CaAbp1-D1,126
same,SPOT peptide array binding signal intensity,CaAbp1-D2,30
same,SPOT peptide array binding signal intensity,CaBbc1,≤ 0
same,SPOT peptide array binding signal intensity,CaBem1-D1,≤ 0
same,SPOT peptide array binding signal intensity,CaBzz1-D1,≤ 0
same,SPOT peptide array binding signal intensity,CaBzz1-D2,17.8
same,SPOT peptide array binding signal intensity,CaCyk3,≤ 0
same,SPOT peptide array binding signal intensity,CaFus1,970
same,SPOT peptide array binding signal intensity,CaHof1,0.5
same,SPOT peptide array binding signal intensity,CaHse1,81
same,SPOT peptide array binding signal intensity,CaLsb1,0.5
same,SPOT peptide array binding signal intensity,CaLsb4,≤ 0
same,SPOT peptide array binding signal intensity,CaMyo5,7
same,SPOT peptide array binding signal intensity,CaNbp2,286
same,SPOT peptide array binding signal intensity,CaRvs167,6.33
same,SPOT peptide array binding signal intensity,CaRvs167-3,31.5
same,SPOT peptide array binding signal intensity,CaSho1,340
same,SPOT peptide array binding signal intensity,CaSla1-D1-D2,≤ 0
same,SPOT peptide array binding signal intensity,CaSla1-D3,1
same,SPOT peptide array binding signal intensity,ScAbp1,66.5
same,SPOT peptide array binding signal intensity,ScBbc1,≤ 0
same,SPOT peptide array binding signal intensity,ScBem1-D1,27
same,SPOT peptide array binding signal intensity,ScBzz1-D1,21
same,SPOT peptide array binding signal intensity,ScBzz1-D2,18
same,SPOT peptide array binding signal intensity,ScCyk3,105
same,SPOT peptide array binding signal intensity,ScFus1,308
same,SPOT peptide array binding signal intensity,ScHof1,3
same,SPOT peptide array binding signal intensity,ScHse1,2620
same,SPOT peptide array binding signal intensity,ScLsb1,1
same,SPOT peptide array binding signal intensity,ScLsb2,2
same,SPOT peptide array binding signal intensity,ScLsb3,83.5
same,SPOT peptide array binding signal intensity,ScLsb4,1
same,SPOT peptide array binding signal intensity,ScMyo3,2
same,SPOT peptide array binding signal intensity,ScMyo5,4.5
same,SPOT peptide array binding signal intensity,ScNbp2,35.5
same,SPOT peptide array binding signal intensity,ScPex13,3.5
same,SPOT peptide array binding signal intensity,ScRvs167,16.2
same,SPOT peptide array binding signal intensity,ScSho1,1040
same,SPOT peptide array binding signal intensity,ScSla1-D1-D2,35.5
same,SPOT peptide array binding signal intensity,ScSla1-D3,0.5
same,SPOT peptide array binding signal intensity,SpAbp1-D1,21
same,SPOT peptide array binding signal intensity,SpBbc1,1
same,SPOT peptide array binding signal intensity,SpBzz1-D1,17.5
same,SPOT peptide array binding signal intensity,SpBzz1-D2,0.5
same,SPOT peptide array binding signal intensity,SpCyk3,7
same,SPOT peptide array binding signal intensity,SpHof1,283
same,SPOT peptide array binding signal intensity,SpHof1-2,88
same,SPOT peptide array binding signal intensity,SpHof1-3,1360
same,SPOT peptide array binding signal intensity,SpHse1,2380
same,SPOT peptide array binding signal intensity,SpLsb1,≤ 0
same,SPOT peptide array binding signal intensity,SpLsb4,23
same,SPOT peptide array binding signal intensity,SpMyo1,7.25
same,SPOT peptide array binding signal intensity,SpNbp2,44
same,SPOT peptide array binding signal intensity,SpPex13,5
same,SPOT peptide array binding signal intensity,SpRvs167,19.3
same,SPOT peptide array binding signal intensity,SpSla1-D1-D2,0.5
same,SPOT peptide array binding signal intensity,SpSla1-D3,3
